Our source for the Potency values is PubChem BioAssay (Tox21).

“And” between values parts separate entries of the source, which are not always exact repeats. Equal values may be shown once. Records with an inconclusive call do not appear. The source made the active and inactive calls. Calls come from the whole dose curve; as a rule, active = well fitted cell-killing curve with a large enough effect in the repeat runs; inconclusive = weak or mixed curves; inactive = no such curve, though single readings can be large or run the other way.
Potency is the fitted concentration of half-maximal effect.

The assay is described as follows: qHTS assay to identify small molecule antagonists of the peroxisome proliferator-activated receptor delta (PPARd) signaling pathway - cell viability counter screen (AID 743213). Note: nearly all actives have a fitted effect of over 50% in size. Particulars: PPARd-bla HEK293H viability, CellTiter-Glo luminescence, 17 h; series mostly up to 62 µM. The text has this: U.S. Tox21 Program National Center for Advancing Translational Sciences [NCATS] NIH Chemical Genomics Center [NCGC] U.S. Environmental Protection Agency [EPA] National Institutes of Environmental Health Sciences [NIEHS] National Toxicology Program [NTP] U.S. Food and Drug Administration [FDA] Tox21 Assay Overview: The peroxisome proliferator-activated receptors (PPARs) are lipid-activated transcription factors of the nuclear receptor superfamily with three distinct subtypes namely PPAR alpha, PPAR delta (PPARd) and PPAR gamma. All these subtypes heterodimerizes with Retinoid X receptor (RXR) and have different physiological functions. […] To identify the compounds that inhibit PPAR-delta signaling, GeneBLAzer PPAR delta UAS-bla HEK293H cell line (Invitrogen, Carlsbad, CA, USA) containing a beta-lactamase reporter gene under the control of an Upstream Activator Sequence (UAS) was used to screen the Tox21 compound library. The cytotoxicity of the Tox21 compound library against the PPARd-bla cell line was tested in parallel by measuring the cell viability using CellTiter-Glo assay (Promega, Madison, WI) in the same wells.
Tox21 Assay Protocol Summary: PPARd-bla cells were dispensed at 3000 cells/5uL/well in 1536-well black wall/clear bottom plates using a Multidrop Combi (Thermo Fisher Scientific, Waltham, MA) dispenser. After the assay plates were incubated at 37 C and 5% CO2 for 5 h, 23 nL of compounds dissolved in DMSO, positive controls or DMSO only was transferred to the assay plate by a Pintool station (Kalypsys, San Diego, CA), followed by addition of 1ul L165041 (300 nM, final concentration in the wells). The assay plates were incubated at 37 C for 17 h, and then 1 uL of LiveBLAzerTM B/G FRET substrate was added using a Bioraptr Flying Reagent Dispenser (FRD) workstation (Beckman Coulter, Indianapolis, IN, USA). The assay plates were incubated at room temperature for 2 h and fluorescence intensity was measured by an Envision plate reader (PerkinElmer, Shelton, CT). For cell viability readout that measures cytotoxicity, 3 ul/well of CellTiter-Glo reagent was added into the assay plates using a Bioraptr FRD. After 30 min incubation at room temperature, the luminescence intensity in the plates was measured using a ViewLux plate reader (PerkinElmer).
A general note: In qHTS, concentration-response curves come from the screen itself.
In the case of `COC(=O)C1=C(C)NC(C)=C(C(=O)OCCc2ccc(N3CCN(C(c4ccccc4)c4ccccc4)CC3)cc2)C1c1cccc([N+](=O)[O-])c1` (stereo not given), the Potency entry was “inactive”.

With `Cc1onc(-c2c(Cl)cccc2Cl)c1C(=O)N[C@@H]1C(=O)N2[C@@H]1SC(C)(C)[C@@H]2C(=O)O`, the Potency entry is “inactive”. Regarding `C=CC(=O)OCC(CO)(COC(=O)C=C)COC(=O)C=C`, the Potency was 19.6 µM (active) and 13.8 µM (active). In the case of `CC(C)(C)NC(=O)[C@@H]1C[C@@H]2CCCC[C@@H]2CN1C[C@@H](O)[C@H](Cc1ccccc1)NC(=O)[C@H](CC(N)=O)NC(=O)c1ccc2ccccc2n1`, the Potency was 44.2 µM (active).

For the molecule `CN1CCN(CCC(=O)N2c3ccccc3Sc3ccc(C(F)(F)F)cc32)CC1`, the Potency is 16.8 µM (active).

For `CCN(Cc1cccnc1)C(=O)c1cccc(Cl)c1[C@]1(C)C(=O)N(Cc2ccc(OC)cc2OC)c2ccc(Cl)cc21`, the Potency is 5.13 µM (active).

Take `COc1ccc(C(=O)/C(Br)=C\C(=O)O)cc1`: the Potency result is “inactive”.

Consider `CCCCCCCCn1sc(Cl)c(Cl)c1=O`, for which the Potency is 3.89 µM (active). The entry for `CCOC(=O)O[C@]1(C(=O)OCCl)CC[C@H]2[C@@H]3CCC4=CC(=O)C=C[C@]4(C)[C@H]3[C@@H](O)C[C@@]21C` is “inactive”; for `CC(C)(C)c1ccc(C(=O)O)cc1` it is “inactive”. With `O=C1Cc2cc(CCN3CCN(c4nsc5ccccc45)CC3)c(Cl)cc2N1` the figure was 26.6 µM (active). For the molecule `Cc1cc(N)c(S(=O)(=O)O)cc1Cl`, the Potency entry was “inactive”. The figure for `CCCCCCCCCCCCc1ccc(O)cc1` is 24.5 µM (active); for `CCCCCCCC/C=C/CCCCCCCC1=NCCN1CCO` it is 49 µM (active). The figure for `CC(C)c1ccc2c(c1)CC[C@H]1[C@](C)(CN)CCC[C@]21C` is 21.9 µM (active); for `O=C1c2c(O)ccc(Nc3ccc(CCO)cc3)c2C(=O)c2c([N+](=O)[O-])ccc(O)c21` it is “inactive”. With `O=C(O)c1c(Cl)cccc1Cl`, the Potency result was “inactive”.

As to `Cc1oc(-c2ccccc2)nc1CCC(=O)c1ccc(CC2SC(=O)NC2=O)cc1` (stereo not given), the Potency result was “inactive”. With `NC(=O)N1C(=O)C(C(=O)c2cc(Cl)cs2)c2cc(F)c(Cl)cc21` (stereo not given) the figure was 15.5 µM (active); with `Oc1ccc(C2(c3ccc(O)cc3)CC3CC2C2CCCC32)cc1` (stereo not given), 23.6 µM (active); with `CCN(CC)CCCC(C)Nc1c2ccc(Cl)cc2nc2ccc(OC)cc12` (stereo not given), 29.8 µM (active). For the molecule `COc1cc(-c2nc(NC(=O)c3cc4cc(C)cc(C)c4n3CC(=O)O)sc2CCC2CCCCC2)c(OC)cc1Cl`, the Potency was 20.1 µM (active). With `Clc1ccc(C(Cn2ccnc2)OCc2ccc(Sc3ccccc3)cc2)c(Cl)c1` (stereo not given) the entry was “inactive”; with `CC(C)(C)CC(C)(C)c1ccc(O)c(Cc2ccc(Cl)cc2Cl)c1`, 26.6 µM (active); with `O=C(Oc1cccc2cccnc12)c1ccccc1`, 4.22 µM (active). With `O=S1(=O)CC(Cl)(Cl)C(Cl)(Cl)C1` the figure was 3.89 µM (active). As to `O=Cc1cc(O)ccc1Br`, the Potency result was “inactive”. As to `O=C1C=CC(=O)N1c1ccc(Cc2ccc(N3C(=O)C=CC3=O)cc2)cc1`, the Potency is 34.7 µM (active).

Turning to `CC(C)CCCCCCCCCCCCCCC(=O)O`, the Potency result is “inactive”. As for `O=C(NOCC1CC1)c1ccc(F)c(F)c1Nc1ccc(I)cc1Cl`, the Potency entry was “inactive”.

Consider `Oc1ccc(Cl)cc1Sc1cc(Cl)ccc1O`, for which the Potency is 24.5 µM (active). The entry for `CC(=O)SC[C@@H](Cc1ccccc1)C(=O)NCC(=O)OCc1ccccc1` is “inactive”; for `c1ccc(CSCc2ccccc2)cc1` it is “inactive”; for `Cc1cccc(CN2CCN(C(c3ccccc3)c3ccc(Cl)cc3)CC2)c1` (stereo not given) it is “inactive”. With `CO[Si](CCCNc1ccccc1)(OC)OC` the entry was “inactive”; with `CC(=O)N1CCN(c2ccc(OC[C@H]3CO[C@](Cn4ccnc4)(c4ccc(Cl)cc4Cl)O3)cc2)CC1`, 27.5 µM (active); with `CC1=C(/C=C/C(C)=C/C=C/C(C)=C/C=O)C(C)(C)CCC1`, 43.4 µM (active). Turning to `C[n+]1cc2c3c(ccc2c2ccc4cc5c(cc4c21)OCO5)OCO3`, the Potency was 1.84 µM (active).

For `Nc1nc2ccccc2n1Cc1ccc(F)cc1`, the Potency entry is “inactive”.

Regarding `Clc1ccc2n[nH]nc2c1`, the Potency result is “inactive”.
